# From PubChem BioAssay
# “And” between values parts separate entries of the source, which are not always exact repeats. Equal values may be shown once. The source made the active and inactive calls. Cut-off read from the data, not from the text of the source, unless noted: active = inhibition above about 80%; inactive = the rest.
# Tests used:
# [1] = sensitizers of A549 cells to miR-34 induction, primary screen, imaging, A549 dox-inducible miR-34, nuclei and caspase counts (AID 1347080;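 active = compounds whose cell count with miR-34 switched on is under 0.7 times the count with it off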); details: A549 miR-34 inducible, Hoechst nuclei count, 48 h
# [2] = survival rescue of mitochondrial mutant cells in low glucose, primary screen, MELAS cybrids, Rieske KO mouse fibroblasts, CellTiter-Glo (AID 1508586;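 active = mean z-score across replicates of 1.96 or higher in either the MELAS or the Rieske mutant cell line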;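 note: z relative to plate mean and SD of compound and empty wells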)
# [3] = LFS_MB_P medulloblastoma growth inhibition, cell-based, chromothripsis tumors, cisplatin or BGB combos (AID 1671449); details: LFS_MB_P medulloblastoma cells;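 note: cells exposed for 96 hours; 0% = vehicle DMSO and 100% = killing by high DMSO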
# [4] = HDN33 neuroblastoma growth inhibition, cell-based, chromothripsis tumors, cisplatin or BGB combos (AID 1671450); details: HDN33 neuroblastoma cells, stronger effect = higher value;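 note: cells exposed to compound for four days; 0% = vehicle DMSO and 100% = cell killing by high DMSO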
# [5] = ICB984 medulloblastoma cell growth inhibition, synergistic combos for chromothripsis tumors, cisplatin or BGB combos (AID 1671451; call rule not given here;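 note: cells exposed for 96 hours before readout; 0% = vehicle DMSO and 100% = killing by high DMSO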); details: ICB984 medulloblastoma cells, drug combinations, stronger effect = higher value
# [6] = LFS_MB_1R medulloblastoma cell growth inhibition, synergistic combos for chromothripsis tumors, cisplatin or BGB combos (AID 1671452); details: LFS_MB_1R medulloblastoma cells, stronger effect = higher value;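 note: cells exposed for 96 hours before readout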
# [7] = HTB85 osteosarcoma cell growth inhibition, synergistic combos for chromothripsis tumors, BGB or cisplatin IC20 combos (AID 1671453); details: HTB85 osteosarcoma cells, drug combinations, stronger effect = higher value;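 note: cells exposed for 96 hours before readout; 0% = vehicle DMSO and 100% = high DMSO killing control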
# [8] = CRL2098 osteosarcoma cell growth inhibition, synergistic combos for chromothripsis tumors, BGB or cisplatin IC20 combos (AID 1671454); details: CRL2098 osteosarcoma cells, drug combinations, stronger effect = higher value;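 note: cells exposed for 96 h before readout; 0% = vehicle DMSO and 100% = killing by high DMSO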
# [9] = HD-MB03 medulloblastoma cell growth inhibition, synergistic combos for chromothripsis tumors, BGB or cisplatin IC20 combos (AID 1671455; in the data active = inhibition above about 83%;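 note: 0% = vehicle DMSO and 100% = high DMSO as cytotoxic control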); details: HD-MB03 medulloblastoma cells, stronger effect = higher value
# [10] = UWB1.289 ovarian carcinoma cell growth inhibition, synergistic combos for chromothripsis tumors, BGB or cisplatin combos (AID 1671456); details: UWB1.289 ovarian carcinoma cells, stronger effect = higher value;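 note: cells exposed to compound for four days; 0% = vehicle DMSO and 100% = killing by high DMSO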
# [11] = LFS_MB_2R medulloblastoma cell growth inhibition, synergistic combos for chromothripsis tumors, cisplatin combos (AID 1671457); details: LFS_MB_2R medulloblastoma cells, stronger effect = higher value;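 note: cells exposed to compound for four days before readout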
# [12] = MDA-MB-436 breast carcinoma cell growth inhibition, synergistic combos for chromothripsis tumors, BGB or cisplatin combos (AID 1671458; call rule not given here;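 note: cells exposed for 96 hours; 0% = vehicle DMSO and 100% = killing by high DMSO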); details: MDA-MB-436 breast carcinoma growth inhibition, drug combinations, stronger effect = higher value
# [13] = UWB1.289_BRCA1 ovarian cancer growth, cell-based, BGB or cisplatin combinations (AID 1671459); details: UWB1.289 BRCA1 ovarian carcinoma, drug combinations, stronger effect = higher value
# [14] = human astrocyte viability loss, single and combined drugs, cytotoxicity control for chromothriptic childhood tumor combination screen, cell-based, BGB or cisplatin IC20 combos (AID 1671460); details: Human astrocytes, drug combinations, stronger effect = higher value;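 note: cells exposed to compounds for 96 hours before viability readout; 0% = vehicle and 100% = killing control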
# [15] = growth inhibition of BT084 medulloblastoma cells, cell-based, ICGC_MB145, cisplatin and BGB IC40 combos (AID 1671461); details: drug combinations, stronger effect = higher value;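 note: cells exposed to drugs for 96 hours; 0% = vehicle DMSO and 100% = high DMSO full killing control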
# [16] = growth inhibition of RCMB18 medulloblastoma cells, cell-based, cisplatin and BGB IC40 combos (AID 1671462); details: stronger effect = higher value;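 note: cells exposed to compound for four days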
# [17] = growth inhibition of CRL1545 osteosarcoma cells, cell-based, cisplatin and BGB IC20 combos (AID 1671464); details: stronger effect = higher value;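 note: cells exposed to compound for 96 hours before readout; 0% = vehicle DMSO and 100% = high DMSO killing control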
# [18] = measured here: combination with BGB IC40, at 0.05 µM
# [19] = measured here: with BGB IC20 combination, at 0.5 µM
# [20] = measured here: with cisplatin IC20 combination, at 0.5 µM
# [21] = measured here: combination with cisplatin, at 0.5 µM
# [22] = measured here: combination with cisplatin, at 5 µM
structure (smiles),measurement,setting,value
O=c1[nH]cnc2c1ncn2C1OC(CO)C(O)C1O (centres undefined),fold change,"[1]; stronger effect = lower value, cell number ratio, induced over uninduced",0.971 (inactive)
same,fold change,[1]; measured here: relative caspase fold change +Dox/-Dox,0.634
same,cell count,"[1]; measured here: total cells with miR-34 induction, stronger effect = lower value",8460
same,cell count,[1]; measured here: total cells without miR-34 induction,8710
same,z-score,"[2]; MELAS cybrid survival, CellTiter-Glo 48 h, stronger effect = higher value",-0.214 (inactive)
same,z-score,"[2]; Rieske KO mouse fibroblast survival, CellTiter-Glo 72 h",-0.0718
same,inhibition,"[3]; at 0.5 µM, stronger effect = higher value",-10.7% (inactive) and -25.9% (inactive)
same,inhibition,"[3]; measured here: combination with BGB IC20, at 0.005 µM",-29.2% and -10.3%
same,inhibition,"[3]; measured here: combination with BGB IC40, at 0.005 µM",-37.9% and -36.7%
same,inhibition,[3]; [18],-34.2% and -41.2%
same,inhibition,"[3]; measured here: combination with cisplatin, at 0.5 µM, stronger effect = higher value",-24.2% and -36.9%
same,inhibition,"[3]; measured here: combination with cisplatin, at 5 µM, stronger effect = higher value",-32.2% and -50.7%
same,inhibition,"[4]; BGB combo, at 5 µM",-71.8% and -17.3%
same,inhibition,[4]; at 0.5 µM,-41% (inactive) and -8.53% (inactive)
same,inhibition,"[4]; cisplatin combo, at 5 µM",-53.5% and 3.12%
same,inhibition,[4]; [19],-43% and -17%
same,inhibition,[4]; [20],-29.3% and -1.72%
same,inhibition,"[4]; single agent, at 5 µM",-56.1% and -7.95%
same,inhibition,"[5]; BGB IC20 combo, at 0.005 µM",-8.62% and -21.3%
same,inhibition,"[5]; BGB IC40 combo, at 0.005 µM",-26.4% and -10.8%
same,inhibition,"[5]; BGB IC40 combo, at 0.05 µM",-29.3% and -11.3%
same,inhibition,[5]; at 0.5 µM,-22.2% (inactive) and -24.4% (inactive)
same,inhibition,"[5]; cisplatin combo, at 0.05 µM",-36% and -15.3%
same,inhibition,"[5]; cisplatin combo, at 0.5 µM",-33.9% and -9.22%
same,inhibition,"[5]; cisplatin combo, at 5 µM",-24.4% and -48%
same,inhibition,"[5]; measured here: 5 uM single agent, at 5 µM",-3.92% and -14.5%
same,inhibition,[6]; at 0.5 µM,-44.3% (inactive) and -17.7% (inactive)
same,inhibition,[6]; [18],-7.53% and -27.6%
same,inhibition,[6]; [21],-65.5% and -12.7%
same,inhibition,[6]; [22],-61.2% and -68.6%
same,inhibition,[7]; at 0.5 µM,-33.2% (inactive) and -8.83% (inactive)
same,inhibition,"[7]; measured here: with BGB IC20, at 0.5 µM",-29.3% and -11.2%
same,inhibition,"[7]; measured here: with BGB IC20, at 5 µM",-15.9% and -25.5%
same,inhibition,"[7]; measured here: with cisplatin IC20, at 0.5 µM",-32% and -10.1%
same,inhibition,"[7]; measured here: with cisplatin IC20, at 5 µM",-20.2% and -47.1%
same,inhibition,"[7]; single agent, at 5 µM",-29.3% and -10.1%
same,inhibition,[8]; at 0.5 µM,-90% (inactive) and -56.6% (inactive)
same,inhibition,"[8]; measured here: combination with BGB at IC20, at 0.5 µM",-87.4% and -18.5%
same,inhibition,"[8]; measured here: combination with cisplatin at IC20, at 0.5 µM",-101% and -96.8%
same,inhibition,[9]; at 0.5 µM,-22.6% (inactive) and -12.7% (inactive)
same,inhibition,"[9]; measured here: combo with BGB at IC20, at 0.5 µM",-22.7% and -11.5%
same,inhibition,"[9]; measured here: combo with cisplatin at IC20, at 0.5 µM",-27.8% and -18.3%
same,inhibition,[10]; at 0.5 µM,-11.2% (inactive) and -3.6% (inactive)
same,inhibition,"[10]; measured here: inhibition with BGB combination, at 0.05 µM",-39.3% and 0.127%
same,inhibition,"[10]; measured here: inhibition with cisplatin combination, at 0.05 µM",-26% and -16.8%
same,inhibition,[11]; at 0.5 µM,-25.5% (inactive) and -18.4% (inactive)
same,inhibition,[11]; [21],-31.3% and -25.6%
same,inhibition,[11]; [22],-22.2% and -17.4%
same,inhibition,[12]; at 0.5 µM,-21.2% (inactive) and -4.5% (inactive)
same,inhibition,"[12]; measured here: BGB combination, at 0.5 µM",-24.8% and -4.38%
same,inhibition,"[12]; measured here: BGB combination, at 5 µM",-28.5% and -13.8%
same,inhibition,"[12]; measured here: cisplatin combination, at 0.5 µM",-29.8% and -11.4%
same,inhibition,"[12]; measured here: cisplatin combination, at 5 µM",-15.5% and -7.72%
same,inhibition,"[13]; BGB combination, concentration series, at 5 µM",-23.4% and 11.7%
same,inhibition,[13]; at 0.5 µM,-19.3% (inactive) and -1.78% (inactive)
same,inhibition,"[13]; cisplatin combination, concentration series, at 5 µM",-16.4% and -23.2%
same,inhibition,[14]; at 0.5 µM,3.07% (inactive) and 14% (inactive)
same,inhibition,"[14]; measured here: combo with BGB IC20, at 0.5 µM",13.9% and 6.47%
same,inhibition,"[14]; measured here: combo with cisplatin IC20, at 0.5 µM",-4.13% and 24.5%
same,inhibition,[15]; at 0.5 µM,-1.88% (inactive) and -23.7% (inactive)
same,inhibition,"[15]; cisplatin combination, at 0.5 µM",-2.01% and -52.6%
same,inhibition,"[15]; cisplatin combination, at 5 µM",-202% and -23.5%
same,inhibition,"[15]; measured here: BGB IC40 combination 0.05 uM, at 0.05 µM",-22.8% and -31.6%
same,inhibition,"[15]; single agent, at 5 µM",-16.1% and -9.19%
same,inhibition,[16]; at 0.5 µM,-14.6% (inactive) and -17.6% (inactive)
same,inhibition,"[16]; cisplatin combo, at 5 µM",-27.4% and -4.56%
same,inhibition,"[16]; measured here: BGB IC40 combination, at 0.05 µM",-8.27% and -1.88%
same,inhibition,[16]; [21],-12.7% and -17.5%
same,inhibition,"[16]; single agent, at 5 µM",-19.5% and -20.5%
same,inhibition,[17]; at 0.5 µM,-5.83% (inactive) and -5.48% (inactive)
same,inhibition,[17]; [19],-50.4% and -16.7%
same,inhibition,[17]; [20],15.1% and -1.52%
same,inhibition,"[17]; single agent, at 0.05 µM",-48.7% and 14.4%
same,inhibition,"[17]; single agent, at 5 µM",-40.4%
